Data: PubChem BioAssay AID1159580 (chemical genetic matrix, 2015)
The campaign covered roughly 5,500 compounds. About 2,000 (36%) were called active. About 18% were inconclusive and are not listed. Rule as the data show it: active = normalized growth mostly below about 0.91 (no sharp cut-off); inconclusive = no clear call, values can overlap the other calls; inactive = mostly above about 0.92. The list shows a part of the results.

Assay: chemical genetic growth profiling, strain panel (AID 1159580);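 also: tested at 20 µM; growth read once vehicle control cultures reached saturation at 30 °C; 1 = growth at the plate median or of vehicle wells; lower values mean less growth of the strain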
Settings: S. cerevisiae deletion strains, growth OD

Measured: normalized growth

CC(C)(C)c1cc(C(=O)Nc2ccc3c(c2)OCO3)n(Cc2ccc(F)cc2)n1
inactive: locus YAR019C, strain CDC15, stronger effect = lower value 0.987 | locus YBL105C, strain PKC1, stronger effect = lower value 0.968 | locus YBR135W, strain CKS1, stronger effect = lower value 0.979 | locus YBR136W, strain MEC1, stronger effect = lower value 0.99 | locus YBR160W, strain CDC28, stronger effect = lower value 0.98 | locus YDL017W, strain CDC7, stronger effect = lower value 0.989 | locus YDL028C, strain MPS1, stronger effect = lower value 0.991 | locus YDL101C, strain DUN1, stronger effect = lower value 0.997 | locus YDL108W, strain KIN28, stronger effect = lower value 0.986 | locus YDL132W, strain cdc53, stronger effect = lower value 0.972 | locus YDL214C, strain PRR2, stronger effect = lower value 0.908 | locus YDR052C, strain DBF4, stronger effect = lower value 0.988 | locus YDR054C, strain cdc34, stronger effect = lower value 0.993 | locus YDR226W, strain ADK1, stronger effect = lower value 0.983 | locus YDR477W, strain SNF1, stronger effect = lower value 0.938 | locus YER123W, strain YCK3, stronger effect = lower value 0.906 | locus YER133W, strain GLC7, stronger effect = lower value 0.955 | locus YFL009W, strain cdc4, stronger effect = lower value 0.994 | locus YFL029C, strain CAK1, stronger effect = lower value 0.98 | locus YFR003C, strain YPI1, stronger effect = lower value 0.991 | locus YFR019W, strain FAB1, stronger effect = lower value 0.938 | locus YFR028C, strain CDC14, stronger effect = lower value 0.978 | locus YGR040W, strain KSS1, stronger effect = lower value 0.916 | locus YGR052W, strain FMP48, stronger effect = lower value 0.997 | locus YGR092W, strain DBF2, stronger effect = lower value 0.902 | locus YHR030C, strain SLT2, stronger effect = lower value 0.878 | locus YHR079C, strain IRE1, stronger effect = lower value 0.926 | locus YHR082C, strain KSP1, stronger effect = lower value 0.984 | locus YHR205W, strain SCH9, stronger effect = lower value 0.86 | locus YIL147C, strain SLN1, stronger effect = lower value 0.99 | locus YJL095W, strain BCK1, stronger effect = lower value 0.877 | locus YJL128C, strain PBS2, stronger effect = lower value 0.977 | locus YJL157C, strain FAR1, stronger effect = lower value 0.909 | locus YJR016C, strain ILV3, stronger effect = lower value 0.981 | locus YJR066W, strain TOR1 (second series), stronger effect = lower value 0.889 | locus YJR066W, strain TOR1, stronger effect = lower value 0.999 | locus YKL048C, strain ELM1, stronger effect = lower value 0.931 | locus YKL067W, strain YNK1, stronger effect = lower value 0.94 | locus YKL101W, strain HSL1, stronger effect = lower value 0.891 | locus YKL193C, strain SDS22, stronger effect = lower value 0.987 | locus YKL203C, strain TOR2, stronger effect = lower value 0.994 | locus YLR133W, strain CKI1, stronger effect = lower value 0.918 | locus YLR403W, strain SFP1, stronger effect = lower value 0.906 | locus YML070W, strain DAK1, stronger effect = lower value 0.895 | locus YMR001C, strain CDC5, stronger effect = lower value 0.982 | locus YMR205C, strain PFK2 (second series), stronger effect = lower value 0.926 | locus YMR277W, strain FCP1, stronger effect = lower value 0.971 | locus YNL006W, strain LST8, stronger effect = lower value 0.987 | locus YNL020C, strain ARK1, stronger effect = lower value 0.889 | locus YNL161W, strain CBK1, stronger effect = lower value 0.969 | locus YNL183C, strain NPR1, stronger effect = lower value 0.928 | locus YNL207W, strain RIO2, stronger effect = lower value 0.986 | locus YNL222W, strain SSU72, stronger effect = lower value 0.983 | locus YNL307C, strain MCK1 (second series), stronger effect = lower value 0.9 | locus YOL078W, strain AVO1, stronger effect = lower value 0.981 | locus YOL136C, strain PFK27, stronger effect = lower value 0.892 | locus YOR061W, strain CKA2, stronger effect = lower value 0.874 | locus YOR119C, strain RIO1, stronger effect = lower value 0.992 | locus YOR231W, strain MKK1, stronger effect = lower value 0.876 | locus YOR329C, strain SCD5, stronger effect = lower value 0.96 | locus YPL031C, strain PHO85, stronger effect = lower value 0.934 | locus YPL153C, strain RAD53, stronger effect = lower value 0.923 | locus YPL204W, strain HRR25, stronger effect = lower value 0.909 | locus YPL209C, strain IPL1, stronger effect = lower value 0.968 | locus YPL256C, strain CLN2, stronger effect = lower value 0.887 | locus YPR025C, strain CCL1, stronger effect = lower value 0.995 | locus YPR106W, strain ISR1, stronger effect = lower value 0.964 | locus YPR111W, strain DBF20, stronger effect = lower value 0.936 | strain NNK1, stronger effect = lower value 0.974 | strain TSCII, stronger effect = lower value 0.986
active: locus YLR113W, strain HOG1, stronger effect = lower value 0.858
